A selection: hits, their analogues and other compounds. The true share with any hit is near 0.94%.
PriA SSB inh: blocks PriA binding to SSB C-terminal tail | inhibition, % at 33 µM | AlphaScreen SSBct-PriA binding, biotinylated peptide | 430,000 compounds, 0.6% hits; in the data active = inhibition mostly above about 37%, no sharp cut-off; inactive = mostly below about 20%;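 also: plate controls were negative control peptide for no effect and reference peptide for full effect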
Vc quorum ag: induces V. cholerae light production without autoinducers; 350,000 compounds, 0.16% hits; activation, % at 18.7 µM; V. cholerae BH1578 lux reporter, luminescence, 6 h; AID 588436; in the data active = activation mostly above about 9.7%, no sharp cut-off
MazF activator: MazEF (E. coli) toxin RNase activation; activation, % at 20 µM; AID 504720; 350,000 compounds, 0.32% hits; P0AE70; FAM/BHQ RNA-DNA oligo cleavage fluorescence, 5 h; in the data active = activation above about 50%
Target sequence (P0AE70 whole entry, looked up): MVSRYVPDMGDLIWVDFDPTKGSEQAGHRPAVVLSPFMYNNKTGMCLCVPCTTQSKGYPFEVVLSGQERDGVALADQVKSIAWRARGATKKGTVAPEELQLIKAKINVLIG
Mtb hypoxia rep: Mtb hypoxia fluorescent reporter inhibition | M. tuberculosis hypoxia-regulated fluorescent reporter, fluorescence | 300,000 compounds, 0.1% hits | fluorescence inhibition, % (no concentration beside the values); in the data active = fluorescence inhibition mostly above about 23%, no sharp cut-off; inactive = mostly below about 17%
* marks the source's active call; other numbers are inactive results; i = inactive; / = no result shown; ! = a repeat was not active.

SMILES	PriA SSB inh	Vc quorum ag	MazF activator	Mtb hypoxia rep
Nc1ccc(Nc2ccccc2)c(Cl)c1	52*	-7	7	10
CC(C)NC(=O)NCC#CCOc1cccc(C(F)(F)F)c1	-11	/	/	/
COC(=O)n1c(=O)oc2ccccc21	-16	0	-2	/
O=C(NCc1ccc(C(=O)c2cccs2)s1)c1ccc2nsnc2c1	1	/	/	/
Cc1c(Nc2cc(=O)oc3ccccc23)c(=O)n(-c2ccccc2)n1C	-2	17*	-11	-1
Cc1cc(=O)n2nc(N3CCCC(C(=O)N4CCc5ccccc54)C3)sc2n1 (stereo not drawn)	-17	17*	0	-3
O=C1Cc2cc(NC(=O)c3ccc(F)c(F)c3)ccc2N1	7	/	/	/
COc1ccc(Br)c(C(=O)N2CCN(C(=O)c3cnn4ccccc34)CC2)c1	-14	/	/	/
CC(C)n1c(N)c2ccccc2nc1=O	-1	/	/	/
CCC(C)Nc1c([N+](=O)[O-])cc(C(C)(C)C)cc1[N+](=O)[O-] (stereo not drawn)	117*	/	/	/
O=[N+]([O-])c1ccc(-c2nc(Nc3cccc(O)c3)c3ccccc3n2)cc1	-15	i	123*	11
CC(Cc1ccccc1)=NNS(=O)(=O)c1ccc([N+](=O)[O-])cc1	-3	/	88*	3
Cc1ccccc1[N+](=O)[O-]	-2	0	-5	9
CN1CCN(c2ccccc2NC(=O)c2ccc(N3CCCC3)c([N+](=O)[O-])c2)CC1	27	i	3	19
C=CCN1C(=O)C(Cc2ccccc2)S/C1=N/N=C\c1ccccc1 (stereo not drawn)	56*	/	/	/
Cc1nc(Cn2nc(-c3cccs3)n(C3CC3)c2=O)cs1	-8	/	/	/
C=CCN1C(=O)/C(=C/c2ccc(Br)s2)C(=O)NC1=S	-19	0	72*	11
O=C1C(Cl)=C(NCCc2ccccc2)C(=O)N1CCc1ccccc1	-17	-2	70*	/
CN(C)S(=O)(=O)c1ccc(C(=O)NCC(O)c2cccn2C)cc1 (stereo not drawn)	-26	/	/	/
CC(=O)N1CCC[C@H](Cc2nc(C3CC3)no2)C1	-1	/	/	/
NC(=O)NC(=O)CC1S/C(=N/N=C2/NC(=O)CS2)NC1=O (stereo not drawn)	/	-1	7	-3
OC(CCCN1CCCCC1)(c1ccccc1)c1ccccc1	-19	6	6	2
O=C1/C(=N\S(=O)(=O)c2cccs2)C([n+]2cccc(Cc3ccccc3)c2)=C([O-])c2ccccc21	/	-1	271*	2
CN1CC(NC(=O)CCSc2ccccc2)CC1=O (stereo not drawn)	-12	/	/	/
CN(C)CCN1C(=O)C(=O)C(=C(O)c2ccccc2)C1c1ccccc1F (stereo not drawn)	-6	/	/	/
SMILES	PriA SSB inh	Vc quorum ag	MazF activator	Mtb hypoxia rep
CCC(C)n1c(=O)c2sccc2n2c(CCCC(=O)N3CCC(C(N)=O)CC3)nnc12 (stereo not drawn)	43*	i	-5	-12
COc1cc(N=Nc2ccc(C)cc2S(N)(=O)=O)c(C)cc1N	48*	i	7	23
CCOC(=O)c1ccc2c(c1)n(CC)c(/C=C/N(C)c1ccccc1)[n+]2CC	-7	0	12	5
CC(=O)c1cccc(NC(=O)CSc2cccc3cccnc23)c1	116*	/	/	/
O=[N+]([O-])c1cc([N+](=O)[O-])c2cccnc2c1Cl	81*	/	/	/
COC(=O)Nc1ccc(S(=O)(=O)N2CCC(n3ccnn3)C2)cc1 (stereo not drawn)	-3	/	/	/
CC(=O)Nc1ccc(NC(=O)c2ccc(CSCc3ccccc3Cl)o2)cc1	-12	/	/	/
COc1ccc(Br)cc1C1NC(=O)NC1=O (stereo not drawn)	47*	/	/	/
COc1ccc(N2Cc3ccc(OC)c(OC)c3C2=O)cc1	-7	i	4	3
S=c1[nH]nc(-c2ccccn2)n1N=Cc1cccc2ccccc12	38	/	/	7
O=C(CC(SCc1ccco1)c1ccc(F)cc1)c1ccco1 (stereo not drawn)	-19	/	/	/
Clc1cc2c(c3ncccc13)OCN(Cc1ccccc1)C2	89*	/	/	/
COc1cc2sc(-c3ccccc3OC)c(-c3ccc(OCCN4CCCCC4)cc3)c2cc1OC	46*	-1	5	/
COc1ccc(-c2nc(C#N)c(N3CCOCC3)o2)cc1	54*	/	/	/
O=C(Nc1ccccc1N1CCCCC1)c1cc(S(=O)(=O)N2CCOCC2)ccc1F	47*	-1	-7	-4
COc1ccccc1N1CCN(S(=O)(=O)c2ccc3c4c(cccc24)C(=O)N3)CC1	35*!	-7	3	-1
Cc1ccc(C2SCCN2S(=O)(=O)c2ccc(I)cc2)cc1 (stereo not drawn)	-10	/	/	/
C[C@@H]1CN([C@@H](C)CO)C(=O)CCCn2nncc2CO[C@H]1CN(C)S(C)(=O)=O	/	i	-6	/
COc1ccc(NC(=O)c2ccccc2NS(=O)(=O)c2ccc(C)cc2)c([N+](=O)[O-])c1	53*	i	-2	/
Cc1ccc(Cl)c(OC(=O)c2ccc(N3CCOCC3)c([N+](=O)[O-])c2)c1	45*	-2	-2	9
Cc1cccc(C(=O)N2CCC(c3nc(-c4ccc(S(=O)(=O)N5CCOCC5)cc4)no3)CC2)c1	-6	i	-3	0
O=C(COC(=O)/C=C/c1ccco1)NCc1ccccc1	-24	1	11	-7
Oc1ccc(CN2CCC(Cc3ccccc3)CC2)c2cccnc12	62*	/	-1	0
CN1CCOc2ccc(NS(=O)(=O)c3cnn(C)c3)cc2C1=O	-23	/	/	/
O=C(Cc1ccc(F)cc1)NC[C@@H](c1ccsc1)N1CCOCC1	-8	/	/	/
SMILES	PriA SSB inh	Vc quorum ag	MazF activator	Mtb hypoxia rep
Fc1c(Cl)ccc2cccnc12	33	/	/	/
COc1cccc(-n2ccnc2SCC(=O)NCc2ccccc2)c1	7	25*	10	/
CCCCOC(=O)Cn1c2ccc(OC)cc2c2nc3ccccc3nc21	-6	0	215*	2
CCOC(=O)N1CCN(C(=O)c2cc(C)no2)CC1	98*	0	5	5
COc1ccc(OC)c(C(=O)C(=O)c2cc(OC)ccc2OC)c1	-4	-7	8	11
CN(C)c1ccc2c(c1)C(=NO)c1ccccc1-2	53*	i	8	/
COC(=O)c1cc(OC)c(OC)cc1NC(=O)c1ccc2noc(-c3ccc(Cl)cc3)c2c1	-8	/	/	/
CC(C)(C)c1ccc(-c2nnc3sc(-c4ccccn4)nn23)cc1	46*	0	1	/
COc1ccccc1NC(=O)CN1CCN(c2ccccc2OC)CC1	-1	i	-3	2
COC(=O)c1cccc(Nc2nn3c(=O)c4cc(Cl)ccc4nc3s2)c1	-8	/	/	/
COc1ccc(N=Nc2cc(C)ccc2O)cc1	77*	0	6	6
Cc1ccc(NC(=O)/C(C#N)=C/c2ccc(C)s2)c(C)c1	-3	i	190*	13
COC(C)(CNC(=O)c1cc(C)oc1C)c1ccccc1F (stereo not drawn)	-4	/	/	/
Cn1c(NC(=O)CCc2ccccc2)cc(=O)n(C)c1=O	46*	0	-18	11
COc1ccc(-c2cc3c(=O)n(CC(=O)N4CCCCC4)ncn3n2)cc1	6	0	1	2
O=C(Cc1ccc(F)cc1)NCCS(=O)(=O)N1CCN(c2cccc(Cl)c2)CC1	38*	i	-10	-7

Assay outcomes: PubChem, several laboratories
